From PubChem BioAssay (NCI)
Values joined by “and” are separate entries in the source; they are usually repeats but may differ in a detail not shown here. Identical values can stand only once. Compounds without any hit were thinned out: in the full panel of roughly 79,000, 15% have a hit. Values without a mark were called inactive. Active and inactive are the calls of the source. Rule as the data show it: active = growth inhibition above about 70%; inactive = the rest.

Columns and labels:
[1] = NCI Yeast Anticancer Drug Screen. Data for the rad50 strain (AID 155);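 also: 0% = growth of vehicle-only cultures of the same strain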; details: S. cerevisiae rad50 strain growth inhibition, hits give high values; at 50.0 µM unless noted
Summary of the method: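 Yeast carrying a defined DNA repair defect were exposed to test compounds, and growth was compared with vehicle-treated controls to give percent inhibition.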

[2] = NCI Yeast Anticancer Drug Screen. Data for the mec2-1 strain (AID 157); details: S. cerevisiae mec2-1 strain, hits give high values; at 50.0 µM unless noted
Summary of the method: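 Test agents were screened against the mec2-1 yeast strain, with defined DNA repair or cell cycle alteration. Growth was scored as inhibition against vehicle-only controls.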

[3] = NCI Yeast Anticancer Drug Screen. Data for the sgs1 mgt1 strain (AID 161);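 also: 0% = growth of cultures given vehicle only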; details: S. cerevisiae sgs1 mgt1 strain, hits give high values; at 50.0 µM unless noted
Summary of the method: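 Read-out: growth inhibition vs vehicle controls. Cells: mutant yeast strain deficient in DNA damage repair.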

[4] = NCI Yeast Anticancer Drug Screen. Data for the cln2 rad14 strain (AID 165);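 also: 0% = growth equal to vehicle treated cultures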; details: S. cerevisiae cln2 rad14 strain, hits give high values; at 50.0 µM unless noted
Summary of the method: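 Growth of compound-exposed yeast (cln2 rad14 genotype) measured and expressed as inhibition relative to vehicle.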

[5] = NCI Yeast Anticancer Drug Screen. Data for the bub3 strain (AID 167); details: S. cerevisiae bub3 mutant strain, hits give high values; at 50.0 µM unless noted
Summary of the method: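 Compounds were applied to a genetically altered yeast strain carrying a cell-cycle control defect. Growth inhibition was scored against vehicle-treated controls.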

[6] = NCI Yeast Anticancer Drug Screen. Data for the mlh1 rad18 strain (AID 175); details: S. cerevisiae mlh1 rad18 strain growth inhibition, hits give high values; at 50.0 µM unless noted
Summary of the method: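 In this whole-cell yeast screen, a strain with altered DNA damage repair is challenged with compound, and its growth is measured against matched vehicle-treated controls.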

SMILES | growth inhibition [1] | growth inhibition [2] | growth inhibition [3] | growth inhibition [4] | growth inhibition [5] | growth inhibition [6]
COC(=O)/C(C#N)=N/O | 16.6% | -39.1% | -22.8% | 8.4% | -7.7% | -21.6%
COc1ccc(C(OC(=O)Oc2ccccc2)c2ccccc2)cc1 (stereo not drawn) | -9.1% | 6.55% | -6.9% | -20.1% | -16.4% | 7%
COC(=O)N1C=NC2C3(C)C(C)=C(C)C3(C)C21C (stereo not drawn) | 0.35% | -3.55% | -4.1% | -24.9% | -0.4% | -7.45%
CN(C(=O)c1ccc([N+](=O)[O-])cc1)C(c1ccco1)P(=O)(c1ccccc1)c1ccccc1 (stereo not drawn) | 71.1% (active) | 36.4% | 56.5% | 0.4% | 46.2% | 26.4%
CC(=O)Nc1ccc(N(C)C)cc1 | 0.15% | -3.4% | 0.55% | 10.2% | 14.7% | -7.85%
CC(=O)Sc1ccc2c(c1)-c1ccccc1C2=O | 28.6% | 27.2% | 22.4% | 8.25% | 39.6% | 16.9%
N#CC(c1ccccc1)c1ccc(C(c2ccccc2)(c2ccccc2)C(C#N)c2ccccc2)cc1 (stereo not drawn) | 17.4% | 8.55% | 13.9% | 19.3% | -4.8% | 5.1%
Cc1cccc(NC(=O)N(C(C)C)C(C)C)c1 | -16.4% | -38.2% | -3.55% | 2.8% | 5.8% | -27.6%
O=C(Cc1cccnc1)c1cccnc1 | -52.3% | -18.9% | -8.15% | -11.9% | -15% | -7.55%
CCCSc1nc(C(=O)O)cc(=O)[nH]1 | -8.9% | -13.8% | -4.8% | -44.2% | -5.1% | -8.15%
COc1ccc2c(c1)OC[C@@H]1c3cc(NS(=O)(=O)c4ccccc4)cc(OCc4ccccc4)c3O[C@H]21 | -16.4% | -8.75% | -13.5% | -17.3% | 1.4% | -6.55%
CC1CCC2(OC1)OC1CC3C4CC=C5CC(O)CCC5(C)C4CCC3(C)C1C2C (stereo not drawn) | 21.8% and 13.3% | 16.9% and -23.6% | -1.5% and 3.2% | -3.95% and 4% | 1.35% and 14.8% | 32.9% and 15.3%
O=C(Nc1cc(Cl)c(Cl)cc1Cl)C(=O)C(C(=O)c1ccc(Cl)c(Cl)c1)C1OC(=O)c2ccccc21 (stereo not drawn) | 19.4% | 8.55% | 0.55% | 27% | 4.05% | 22.6%
CC1=Nc2ccccc2S/C1=C(/C)NNS(=O)(=O)c1ccc(C)cc1 | 10.1% | -0.05% | 0.25% | -6.3% | 7.75% | 18.1%
Cc1ccccc1-c1nc2c(N)nc(N)nc2nc1N | -4.2% | -12.8% | -23.6% | -18.9% | -36.9% | -62%
O=[N+]([O-])c1ccc(S(=O)(=O)O)cc1 | 43.6% | 25.1% | 37.5% | -22.7% | 9.65% | 43.1%
CN(C)C1=CC(=S)NC(c2ccccc2)C1 (stereo not drawn) | -2.35% | -16.1% | -3.7% | -11.8% | -15% | -0.55%
COC(=O)C1CCC(=O)N1Cc1cccs1 (stereo not drawn) | -22.9% | -1.7% | -11.1% | 22.1% | 3.55% | -13.2%
O=C(NO)/C(CC(=O)c1cccc(O)c1)=N\O | -7.05% | 10.1% | -7.35% | -8.55% | -11.1% | 5.5%

SMILES | growth inhibition [1] | growth inhibition [2] | growth inhibition [3] | growth inhibition [4] | growth inhibition [5] | growth inhibition [6]
OC(c1ccc(Cl)cc1)c1ccccn1 (stereo not drawn) | 1.7% | -9% | -7.3% | -17% | -18.9% | -8.75%
CC(C)(C)[Si](C)(C)OCC1OC(n2cnc3c(=O)[nH]cnc32)CC1O (stereo not drawn) | 0.35% | 6.2% | 3.2% | 8% | 44% | -7.85%
CN(C)C(=S)Oc1c([N+](=O)[O-])cc([N+](=O)[O-])cc1C(C)(C)C | 94% (active) | 89.9% (active) | 93.8% (active) | 78% (active) | 92.6% (active) | 95% (active)
CC(NCCN1CCOCC1)c1ccc2ccccc2c1 (stereo not drawn) | 40.7% | 15.4% | 41.5% | 23.9% | 32.8% | 42.6%
O=C1NN(C(=O)c2ccccc2)C(c2ccccc2[N+](=O)[O-])c2c1c1ccccc1n2C(=O)c1ccccc1 (stereo not drawn) | 28.9% | 5.65% | 5.2% | -23.4% | -4.05% | 14.9%
CC(O)C(O)CC(/C=N/NC(=O)c1ccccc1)=N/NC(=O)c1ccccc1 (stereo not drawn) | 3.55% | 4.25% | -14.6% | -7.55% | -0.75% | 2.8%
O=C(O)c1cccc2c(=O)c3ccccc3oc12 | -13.9% | -39.8% | -16.9% | 8.25% | -32.4% | 0.85%
Cc1ccc(S(=O)(=O)NC(=O)NNc2ccc(F)cc2)cc1 | 2.5% | 2.15% | 1.65% | 17.9% | -12.1% | 42.5%
c1cc2c(cc1CSCc1c(CSCc3ccc4c(c3)OCO4)c(CSCc3ccc4c(c3)OCO4)c(CSCc3ccc4c(c3)OCO4)c(CSCc3ccc4c(c3)OCO4)c1CSCc1ccc3c(c1)OCO3)OCO2 | -0.95% | -8.65% | -1.4% | -39% | 2.55% | 9.3%
OCC(O)Cc1ccccc1 (stereo not drawn) | -7% | -12.8% | 3.2% | -13.1% | -1.8% | 5.05%
COc1ccc(CNC(=O)CC(C)=O)cc1 | -6.7% | -17.5% | 3.35% | 7.25% | 13% | 0.95%
CCC(C(=O)O)C(=O)O.[NH2-].[NH2-].[Pt+2] | 11.8% | -6.6% | -11.1% | 14.1% | -9.55% | 2.4%
O=c1[nH]c2ccc(O)cc2o1 | 33.2% | 17.8% | 27.6% | -10.1% | 12.9% | 22.2%
O=C(O)c1cc(Cl)cc(C(=O)O)n1 | -19.4% | -1.75% | -11.8% | 16.1% | 4.65% | -1.7%
CCOC(=O)C(c1ccc2c(c1)OCO2)C1(NC(=O)c2ccccc2)C(=O)C(C(=O)OC)C(=O)C1C(=O)OC (stereo not drawn) | 16.5% | 6.15% | -6.7% | 10% | 1.4% | 10.9%
CCOC(=O)c1cn[nH]c1C | 1.35% | -0.9% | -2.2% | -21.4% | -3.05% | -1.95%
NC1=CN(CCCO)C2=N/C(=C\c3ccccc3)C(=O)N12 | 14.2% | -3.65% | 26.4% | 8.9% | -3.3% | 12.7%
CC(=O)OC/C(=C/C#N)C1CCC2C3CC=C4CC(OC(C)=O)CCC4(C)C3CCC12C (stereo not drawn) | 15.6% | -1.25% | -3.75% | -12.8% | -2.15% | 8.65%
CCCCCCCC(=O)Nc1cccc(O)c1 | 4.8% | -6.95% | -11.7% | -34.9% | -6.3% | -6.15%
